A selection: hits, their analogues and other compounds. The true share with any hit is near 3.5%.
GPR151 ag: activates the human receptor GPR151. 650,000 tested, 1% active. AID 1508602. PathHunter beta-arrestin GPR151 cells, luminescence. activation, % at 11.2 µM. Q8TDV0; in the data active = activation above about 4.9%;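 note: 0% = median of compound wells and 100% = cells with positive control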
FBW7 activator: human FBW7 E3 ligase activation, primary screen; Q969H0; AlphaScreen FBW7–phospho-cyclin E peptide binding, activator screen; normalized activity (activation), % at 26.1 µM; 650,000 tested, 0.13% active; AID 1259310; in the data active = normalized activity above about 1.9%;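 note: purified mutant Fbw7 with reduced substrate affinity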
TEAD-YAP inh: TEAD-YAP interaction inhibition; HEK-TIYL cells, TEAD-Gal4/YAP UAS-luciferase luminescence; 640,000 tested, 1.4% active; inhibition, % at 9.12 µM; AID 1259422; in the data active = inhibition above about 32%;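 note: 0% = median of test compound wells and 100% = reference inhibitor wells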
MITF primary: human MITF inhibition, primary screen. inhibition, % at 2.6 µM. 650,000 tested, 0.91% active. AlphaScreen MITF homodimerization, bead proximity signal. AID 1259374; in the data active = inhibition above about 50%;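 note: 0% = vehicle wells with protein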
GPR151 confirm: human GPR151 activation, confirmation screen | GPR151 PathHunter beta-arrestin cells, luminescence, 90 min; % of EA-reagent control over plate median | activation, % at 11.2 µM | 6,700 tested, under 10 active | shares compounds with GPR151 ag;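 active = mean percent activation across replicates above the confirmation screen cutoff of 4.91%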
GPR119 counter: GPR119 activation, counter-screen for GPR151 activators; shares compounds with GPR151 ag; GPR119 PathHunter beta-arrestin cells, luminescence, 90 min; 0 = compound-well median, 100 = enzyme-acceptor control; activation, % at 11.2 µM; 6,700 tested, 0.3% active;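 active = mean percent activation in the counterscreen above 29.09%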;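 note: counterscreen on off-target GPR119 to flag nonselective hits from the GPR151 activator screen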
Target sequence (Q8TDV5 whole entry, looked up): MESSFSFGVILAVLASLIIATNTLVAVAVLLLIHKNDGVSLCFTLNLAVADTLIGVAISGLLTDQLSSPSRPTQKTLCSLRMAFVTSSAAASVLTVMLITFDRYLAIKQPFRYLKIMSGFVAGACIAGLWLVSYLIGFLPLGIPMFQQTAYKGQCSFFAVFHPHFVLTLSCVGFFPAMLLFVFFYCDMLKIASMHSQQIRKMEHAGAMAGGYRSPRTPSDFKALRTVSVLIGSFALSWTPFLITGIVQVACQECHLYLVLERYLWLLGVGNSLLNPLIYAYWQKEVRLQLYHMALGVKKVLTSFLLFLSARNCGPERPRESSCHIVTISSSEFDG
Numbers without * were called inactive; . = no result shown; ! = a repeat was not active.

SMILES	GPR151 ag	FBW7 activator	TEAD-YAP inh	MITF primary	GPR151 confirm	GPR119 counter
O=[N+]([O-])c1cccc(Cl)c1CSc1nnnn1-c1ccccc1	6.2*	0	7	7	0	2
COc1ccccc1C(=O)Nc1cccc(N2CCC(NCc3ccsc3)CC2)c1	-1	0	-12	-10	.	.
CC(C)n1c(-c2csc3ccccc23)nc2c(NCCCN3CCCC3=O)ncnc21	6.8*	0	5	-2	1	-4
CCCOc1ccc(-c2ccc(C(=O)O)cc2)cc1	6.3*	0	-23	8	0	2
C=CCn1c(SCC(=O)N2CCOCC2)nnc1-c1ccccc1O	-1	1	-5	4	.	.
COc1ccc(OCCn2c(-c3ccc(Cl)cc3)nc3ccccc3c2=O)cc1	-1	0	-10	-3	.	.
O=C(Oc1cccc(OC(=O)c2ccccc2F)c1)c1ccccc1F	5.6*	0	5	-7	0	-12
COc1c(C)cccc1C(=O)Nc1ccc(-c2nn3c(C)nnc3s2)cc1C	-2	1	4	-4	.	.
COC(=O)c1ccccc1C(=O)c1cccc2ccccc12	10*	0	1	-3	0	-4
O=C(O)c1ccc(NC(=S)N2CCCCC2c2cccnc2)cc1O (stereo not given)	-2	1	4	19	.	.
O=S(=O)(c1ccc(F)cc1)N1CCSCC1	5.8*	0	-6	-7	1	12
O=C(CN1C(=O)C2C3CCC(C3)C2C1=O)Nc1ccc(-n2cnnn2)cc1 (stereo not given)	5.1*	0	1	5	1	6
Cc1ccc(-n2cc(-c3ccccc3)c3c(NCCCN(C)C)ncnc32)cc1	-2	0	-9	-3	.	.
COc1ccccc1NC(=O)CSc1nnc(COc2ccc(C)cc2)n1C	5.3*	0	5	9	-1	-6
CCOC(=O)c1c(N)sc(C(=O)Nc2ccccc2C)c1C	-1	0	-17	-12	.	.
CC(C)(C)c1ccc(C(=O)N/N=C/c2ccc(O)c([N+](=O)[O-])c2)cc1	5.1*	0	-32	-3	0	0
O=C(O)CCC(=O)c1ccc(Cc2ccccc2)cc1	5.3*	0	5	4	1	3
COc1ccc(-c2nnc3ccc(SCC(=O)NCCc4ccccc4)nn23)cc1	-1	0	-4	-8	.	.
COc1ccc(C2C(C#N)=C(N)N(c3ccccc3C#N)C3=C2C(=O)CC(C)(C)C3)cc1O (stereo not given)	0	0	3	-3	.	.
CC1=C(C(=O)OC2CCCCCCC2)C(c2ccccc2[N+](=O)[O-])CC(=O)N1 (stereo not given)	5.3*	0	-1	5	0	14
O=C(Cn1nnc(-c2ccc([N+](=O)[O-])cc2)n1)NCC1CC1	5.9*	0	-5	14	1	5
COc1ccc(O)c(C(=O)c2cnn(S(=O)(=O)N3CCC(C)CC3)c2)c1	0	0	21	4	.	.
CC(C)C[C@H](O)C(=O)N1CCN(c2ccc3[nH]ncc3c2)CC1	5.0*	0	-8	8	0	13
COc1ccc2c(c1)OC/C(=C\c1cccs1)C2=O	-1	0	-45	10	.	.
Nc1cc(Cl)ccc1N1CCCCC1	-1	0	-14	-9	.	.
SMILES	GPR151 ag	FBW7 activator	TEAD-YAP inh	MITF primary	GPR151 confirm	GPR119 counter
Cn1c(CC(=O)NN)nc2ccccc21	6.2*	0	8	-2	1	7
O=C(Nc1ccc(Cl)c(Cl)c1)OCc1ccco1	6.0*	0	-15	4	1	0
Cc1cccc(-n2cnc3cc(C(=O)NCc4ccc5c(c4)OCO5)ccc32)c1	7.0*	0	5	15	-1	-7
COCCNc1nc(SCC(=O)NCCc2ccc(S(N)(=O)=O)cc2)nc2ccccc12	4.9*	0	0	3	-1	-12
Cc1ccccc1S(=O)(=O)Cc1ccc(C(=O)N2CCCCC2)o1	0	0	-2	8	.	.
COc1ccc(/C=N/NC(=O)CNC(=O)c2ccccc2Br)cc1OC	7.6*	0	3	6	0	-4
Cc1ccc(N(CC(O)Cn2nc(C)cc2C)S(=O)(=O)c2ccc([N+](=O)[O-])cc2)cc1 (stereo not given)	4.9*	0	-10	1	1	2
O=C1N[C@H](CO)C(=O)N2CCN(C(=O)c3ccccc3)C[C@H]12	-4	1	6	-12	.	.
COC(=O)C1=C(C(=O)OC)[C@@H]2N(Cc3ccccc3)c3ccccc3[C@@]23C[C@@H](CO)N(C(=O)NC2CCCCC2)C3=N1	3	0	.	-2	.	.
CCOC(=O)c1ccccc1NC(=O)CN1CCN(Cc2nc3ccccc3[nH]2)CC1	0	0	4	0	.	.
Cc1ccc(NC(=O)/C=C\C(=O)O)cc1	0	0	-3	-1	.	.
Cc1ccc(NC(=O)/C(C#N)=C/c2ccc3c(c2)OCO3)cc1	0	0	-23	-14	.	.
Cc1cc(N2CCN(C(=O)c3ccc(Br)cc3)CC2)c(F)cc1[N+](=O)[O-]	6.9*	0	3	16	0	-11
CC[C@H](C)[C@@H]1NC(=O)[C@H]2CN(C(=O)c3ccc(-c4ccccc4)cc3)CCN2C1=O	1	0	2	-10	.	.
CC12CCC(C(=O)NCc3ccccc3)(OC1=O)C2(C)C (stereo not given)	5.3*	0	7	-15	0	7
N#Cc1ccc(S(=O)(=O)Nc2nccnc2-c2ccc(CO)cc2)cc1	0	0	-5	12	.	.
COC(=O)N/N=C/C(Cl)=C/c1ccccc1	0	0	-22	3	.	.
Cc1cc(C)n(-c2cccc(CN(C)C(=O)Cn3nnnc3CN3CCC(C)CC3)c2)n1	5.7*	0	4	2	0	4
O=C(O)CCC/C=C\C[C@H]1[C@@H](/C=C/[C@@H](O)CCc2ccccc2)[C@H](O)C[C@H]1O	-1	.	.	12	.	.
CC1=C(C(=O)Nc2ccccc2C)C(c2ccco2)C(C#N)=C(SCC(=O)Nc2ccc(C)cc2)N1 (stereo not given)	2	0	-15	-10	.	.
O=C(CSc1nnnn1-c1ccccc1)Nc1ccc(OC(F)(F)F)cc1	7.7*	0	6	12	0	5
CCOC(=O)CCCCC(O)c1[nH]c(=O)[nH]c1CN1CCCCC1 (stereo not given)	1	0	0	16	.	.
COc1cc(-c2c(C#N)c(N)nc3sc(C#N)c(N)c23)cc(OC)c1OC	11*	0	-14	1	0	3
COc1ccccc1-n1c(=O)[nH]c2c(C(N)=O)nc(-c3cccc(F)c3)nc21	1	0	-1	6	.	.
CCOCCc1nnc(NC(=O)CC(c2ccccc2)c2ccccc2)s1	8.6*	1	2	20	0	9

Source: PubChem BioAssay (The Scripps Research Institute Molecular Screening Center)
